Laboratory results: PubChem BioAssay AID1952 (The Scripps Research Institute Molecular Screening Center, 2009)
In all, about 2,400 compounds went through this assay and about 1,200 (50%) were called active. No stated cut-off is given here; in the data, active means inhibition above about 24%; inactive means the rest. The set was probably picked from earlier hits. These entries were drawn from the full list.

What follows are compounds tested against Neuropeptides B/W receptor type 1 (Homo sapiens) (UniProt P48145) (assay: GPR7 receptor antagonists, confirmation, cell-based, fluorescence, single concentration (AID 1952;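 further: stimulated with the GPR7 agonist NPW; 0% = agonist plus vehicle and 100% = vehicle alone without agonist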)). Settings: GPR7-expressing cells, calcium fluorescence antagonist mode; at 4.4 µM; stronger effect = higher value.
Neuropeptides B/W receptor type 1 (Homo sapiens), sequence (P48145 whole entry, looked up): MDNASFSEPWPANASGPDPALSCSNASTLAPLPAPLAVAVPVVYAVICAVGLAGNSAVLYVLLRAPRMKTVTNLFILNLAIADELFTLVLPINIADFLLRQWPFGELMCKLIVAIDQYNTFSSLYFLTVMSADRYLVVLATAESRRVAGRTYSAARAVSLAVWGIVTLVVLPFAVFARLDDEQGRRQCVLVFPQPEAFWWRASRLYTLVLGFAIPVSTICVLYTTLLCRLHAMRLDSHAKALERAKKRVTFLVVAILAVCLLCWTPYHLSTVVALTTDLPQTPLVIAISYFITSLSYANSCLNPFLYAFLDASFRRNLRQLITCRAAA

| SMILES | inhibition |
| --- | --- |
| COc1ccc(Br)cc1CNCCc1cccc(Cl)c1 | 32.7% (active) |
| CCOC(=O)C1(Cc2ccc(Cl)cc2)CCN(C(C)CCn2cccn2)CC1 (stereo not drawn) | 18.4% (inactive) |
| CCOc1ccc(-c2cc(C)[n+](CCN(CC)CC)c(-c3ccc(OCC)cc3)c2)cc1 | 41.8% (active) |
